Screens (PubChem BioAssay)
LEDGF integ inh: blocks HIV-1 LEDGF/p75-dependent DNA integration; TR-FRET IN-LEDGF/p75 DNA integration, Eu/Cy5; inhibition, % at 3.7 µM; actives 0.64% (n = 370,000); AID 743269;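 active = inhibition above the screen-wide mean plus 3 SD, cut at about 13% in these data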;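 note: signal is the Cy5 over europium emission ratio at 671 and 618 nm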
MBD2 DNA inh: blocks human MBD2 binding to methylated DNA. Q9UBB5. TR-FRET, MBD2 binding to methylated oligonucleotide. inhibition, % at 4.4 µM. actives 0.31% (n = 370,000). AID 686964; in the data active = inhibition above about 13%
PRMT1 inh: inhibitors of human PRMT1 | Q99873 | recombinant PRMT1, activity-based probe fluorescence polarization | inhibition, % at 2.79 µM | actives 1.3% (n = 370,000) | AID 652257;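 active = inhibition above about 21% made by adding two undisclosed values, limit read from the data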
ABHD5 PLIN5 PPI: ABHD5-PLIN5 protein interaction inhibition | Q00G26+Q8WTS1 | Split G. princeps luciferase complementation, luminescence, 4 h | inhibition, % at 4 µM | actives 0.78% (n = 360,000);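 active = inhibition above the mean inhibition across every tested compound plus 3 SD, cut at about 22% in these data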
UHRF1 binding: blocks human UHRF1 binding to methylated DNA; UHRF1 binding to methylated oligo, TR-FRET; inhibition, % at 4.4 µM; actives 0.75% (n = 370,000); AID 687016; in the data active = inhibition above about 21%;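 note: UHRF1 SRA domain binding a hemimethylated CpG hairpin DNA probe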
rCAG binder: molecules binding r(CAG) RNA repeats; r(CAG) RNA repeat, TO-PRO-1 dye displacement fluorescence; inhibition, % at 3 µM; actives 1.3% (n = 370,000); AID 651821;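 active = inhibition above the plate cutoff, the mean of all test compounds on that plate plus 3 SD, cut at about 35% in these data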;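 note: higher means more dye released from RNA so lower well fluorescence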
ABHD5 PLIN5 conf: ABHD5-PLIN5 interaction inhibition, confirmed | biochemical ABHD5-PLIN5 interaction, luminescence | shares compounds with ABHD5 PLIN5 PPI | actives 67% (n = 2,200) | inhibition, % at 4 µM; in the data active = inhibition above about 23%
HNF4 counter: counter-screen for ABHD5-PLIN5 inhibitors: HNF4 split-luciferase. HNF4 dimerization, luminescence, biochemical. shares compounds with ABHD5 PLIN5 PPI. inhibition, % at 4 µM. actives 77% (n = 2,200). AID 651674;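 active = mean inhibition across replicate wells exceeding the computed hit threshold, cut at about 13% in these data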;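 note: light from luciferase halves that rejoin when HNF4 fusion proteins dimerize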
Target sequence (P41235 whole entry, looked up, the tested form may be a part): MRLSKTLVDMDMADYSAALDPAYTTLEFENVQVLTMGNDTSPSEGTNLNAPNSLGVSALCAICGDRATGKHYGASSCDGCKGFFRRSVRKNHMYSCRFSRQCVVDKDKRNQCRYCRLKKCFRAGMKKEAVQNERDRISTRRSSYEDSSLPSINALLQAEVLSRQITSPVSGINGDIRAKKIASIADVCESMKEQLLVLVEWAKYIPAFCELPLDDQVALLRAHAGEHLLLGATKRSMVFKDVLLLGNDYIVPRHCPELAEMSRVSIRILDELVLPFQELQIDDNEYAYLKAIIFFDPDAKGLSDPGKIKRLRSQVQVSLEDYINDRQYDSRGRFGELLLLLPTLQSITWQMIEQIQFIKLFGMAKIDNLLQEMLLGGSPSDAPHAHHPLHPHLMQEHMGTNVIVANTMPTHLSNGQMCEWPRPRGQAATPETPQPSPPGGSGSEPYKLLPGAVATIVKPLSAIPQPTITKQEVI
Large screens that a line does not name were inactive (follow-up assays come after a bar, where shown). A selection: hits, their analogues and other compounds. The true share with any hit is near 4.1%.

C#CCOc1c(/C=C\c2nc(O)c([N+](=O)[O-])c(=O)[nH]2)cc(Br)cc1OC	ABHD5 PLIN5 PPI 46 | ABHD5 PLIN5 conf 83 | HNF4 counter 74
Cc1ccc(-n2sc3ccccc3c2=O)cc1	PRMT1 inh 76, ABHD5 PLIN5 PPI 31 | ABHD5 PLIN5 conf inactive | HNF4 counter 114
O=C(/C=C/c1ccccc1F)c1cccc([N+](=O)[O-])c1	ABHD5 PLIN5 PPI 70.1 | ABHD5 PLIN5 conf 100.2 | HNF4 counter 98.5
Cc1cccc(Cn2cc(COC(=O)NCCc3ccccc3)nn2)c1	none (no result: ABHD5 PLIN5 PPI)
CCCCCCCC(=O)N/N=C/c1ccco1	none
COC(=O)c1ccc2nc(-c3ccc(C)cc3)c(Cc3cccc(Cl)c3)n2c1	none
O=c1[nH]c(C2CCN(S(=O)(=O)c3ccc(F)cc3)CC2)nc2c1nnn2Cc1ccc2c(c1)OCCO2	ABHD5 PLIN5 PPI 28.7 | ABHD5 PLIN5 conf 34.9 | HNF4 counter inactive
Cn1cccc1/C=C1\SC(=S)N(NC(=O)c2ccccc2O)C1=O	none
COCCn1c(SCC#N)nnc1-c1ccccc1O	ABHD5 PLIN5 PPI 57 | ABHD5 PLIN5 conf inactive | HNF4 counter inactive
Cc1cc(C(=O)N/N=C/c2ccc(N(C)C)cc2)c2ccccc2n1	none
COc1ccc(OC)c(NC(=O)c2nc(S(=O)(=O)Cc3ccccc3)ncc2Cl)c1	ABHD5 PLIN5 PPI 50 | ABHD5 PLIN5 conf 93 | HNF4 counter 87
O=C(Nc1nc2ccccc2s1)c1cc(-c2ccco2)nc2ccccc12	ABHD5 PLIN5 PPI 27.1 | ABHD5 PLIN5 conf 22.2 | HNF4 counter 13.8
CC1=CC(C)(C)Nc2ccc(OC(=O)CN3C(=O)c4ccccc4C3=O)cc21	ABHD5 PLIN5 PPI 66.1 | ABHD5 PLIN5 conf 85.6 | HNF4 counter 79.4
CCOc1ccc(S(=O)(=O)NCc2ccco2)c2ccccc12	ABHD5 PLIN5 PPI 26 | ABHD5 PLIN5 conf inactive | HNF4 counter inactive
CCOc1ccc2nc(SC3CC(=O)N(c4ccccc4)C3=O)sc2c1 (configuration not stated)	none (no result: LEDGF integ inh, MBD2 DNA inh, PRMT1 inh, UHRF1 binding, rCAG binder)
Cn1c(=O)c2[nH]c(N=NNc3ccccc3F)nc2n(C)c1=O	ABHD5 PLIN5 PPI 23.9 | ABHD5 PLIN5 conf inactive | HNF4 counter 13.6
O=C(O)CCn1c2ccccc2c2nc3ccccc3nc21	none
C#CC(=O)N(c1cc(OC)ccc1OC)C(C(=O)NC1CCCC1)c1cccs1 (configuration not stated)	ABHD5 PLIN5 PPI 32.5 (no result: LEDGF integ inh, MBD2 DNA inh, PRMT1 inh, UHRF1 binding, rCAG binder) | ABHD5 PLIN5 conf 45.0 | HNF4 counter 44.7
Cc1cccc(CS(=O)(=O)c2ncc(Cl)c(C(=O)NCc3ccccc3)n2)c1	PRMT1 inh 24, ABHD5 PLIN5 PPI 34 | ABHD5 PLIN5 conf 92 | HNF4 counter 106
COC(=O)C1=C(C)N(Cc2ccccc2C(F)(F)F)C(=NCc2ccc3c(c2)OCO3)NC1c1ccccc1C(F)(F)F (configuration not stated)	none (no result: ABHD5 PLIN5 PPI)
C#CC(=O)N(c1ccc(OC)cc1OC)C(C(=O)NC1CCCC1)c1cccs1 (configuration not stated)	ABHD5 PLIN5 PPI 27.7 | ABHD5 PLIN5 conf 39.9 | HNF4 counter 37.9
Cc1cccc(Cn2cc(/C=C/[N+](=O)[O-])c3ccccc32)c1	ABHD5 PLIN5 PPI 25.0 | ABHD5 PLIN5 conf 90.8 | HNF4 counter 86.0
COc1ccc(NCc2nc3ccccc3n2CCOc2ccccc2)cc1	ABHD5 PLIN5 PPI 29 | ABHD5 PLIN5 conf inactive | HNF4 counter inactive
O=C(C1CCN(S(=O)(=O)c2ccc(Cl)cc2)CC1)N1CCC1	ABHD5 PLIN5 PPI 52 | ABHD5 PLIN5 conf inactive | HNF4 counter inactive
O=C(O)c1cccc(NC(=S)N/N=C/c2cccc(O)c2)c1	none
O=C(CSc1c2c(nc3cc(Cl)ccc13)CCCC2)NCc1ccco1	PRMT1 inh 23, ABHD5 PLIN5 PPI 24 | ABHD5 PLIN5 conf 42 | HNF4 counter 38
N=c1n(Cc2ccccc2)c2ccccc2n1CC(O)c1ccco1 (configuration not stated)	ABHD5 PLIN5 PPI 23.4 | ABHD5 PLIN5 conf inactive | HNF4 counter 14.8
COc1ccc(-c2nnc(SCC(=O)N(C)C3CCS(=O)(=O)C3)n2CC(C)C)cc1 (configuration not stated)	none
CCN(CC)c1ccc(N=Nc2nn(C)c(C)c2[N+](=O)[O-])cc1	ABHD5 PLIN5 PPI 25.3 | ABHD5 PLIN5 conf 28.6 | HNF4 counter 32.6
CCOc1cc(N2CCOCC2)c(OCC)cc1NC(=O)COC(=O)c1ccccc1C	none
O=C(/C=C/c1ccc(-c2ccccc2[N+](=O)[O-])o1)c1ccc(Br)cc1	none
Cc1ccc(NC(=O)C2CCN(c3ncccn3)CC2)cc1C	none (no result: ABHD5 PLIN5 PPI)
COC(=O)[C@]12C[C@H](CC(=O)NCc3cccs3)C(=O)N(Cc3cccc4ccccc34)C1=C[C@H](C1CCCC1)O[C@@H]2C	none (no result: ABHD5 PLIN5 PPI)
COc1ccc(NCc2nc3ccccc3n2CCOc2ccc(C)cc2)cc1	ABHD5 PLIN5 PPI 25 | ABHD5 PLIN5 conf inactive | HNF4 counter inactive
O=C(CCCSc1ccccc1)Nc1nc(-c2ccccn2)cs1	none
COc1cccc(CNC(=O)[C@H]2CCCN2C(=O)[C@H]2CCCN2C(=O)c2cccc(Cl)c2)c1	none (no result: ABHD5 PLIN5 PPI)
C[C@@H](CN1C2=NC[C@H](Cc3ccc(O)cc3)N2C[C@H]1Cc1ccc(O)cc1)NC(=O)CCC1CCCCC1	none
CC(C)Oc1cccc(-c2csc(N3CCC(C(N)=O)CC3)n2)c1	none (no result: ABHD5 PLIN5 PPI, rCAG binder)
C=CCC12C=C(OC)C(=O)C(C1=O)C1c3ccccc3CC12 (configuration not stated)	none (no result: ABHD5 PLIN5 PPI)
O=C(Nc1ccc(N2C(=O)C3C4C=CC(C4)C3C2=O)cc1)Nc1nncs1 (configuration not stated)	none
COC(=O)[C@]1(CNC(C)=O)CC(=O)N(Cc2ccc(Cl)cc2)[C@@H]1c1ccc(OC)cc1	none (no result: ABHD5 PLIN5 PPI)
Cn1cc(CCOCc2ccccc2)c2ccccc21	none (no result: ABHD5 PLIN5 PPI)
O=C(c1ccc2c(c1)OCO2)N1CCC(Oc2cccnc2)CC1	none (no result: ABHD5 PLIN5 PPI)
CCN1C[C@@H]2[C@@H]3C(=O)N(Cc4ccccc4)C(=O)[C@@H]3[C@](CC)(C1=O)N2C(=O)c1ccc(Cl)cc1	none (no result: ABHD5 PLIN5 PPI)
COc1ccc(N2C(=O)c3n[nH]c(C)c3C2c2ccccc2)cc1 (configuration not stated)	none (no result: ABHD5 PLIN5 PPI)
O=c1[nH]c(/C=C\c2ccccc2F)nc(O)c1[N+](=O)[O-]	ABHD5 PLIN5 PPI 33 | ABHD5 PLIN5 conf 55 | HNF4 counter 43
COC(=O)c1ccc(CN2C(=O)c3ccccc3C2=O)cc1	none
O=c1[nH]c(/C=C\c2cccc(F)c2)nc(O)c1[N+](=O)[O-]	ABHD5 PLIN5 PPI 36 | ABHD5 PLIN5 conf 69 | HNF4 counter 54
